Screening results from PubChem.
BoNT-A LC inh2 – inhibitors of Botulinum neurotoxin A light chain protease; multiplex microsphere protease substrate cleavage, flow cytometry; inhibition, % at 10 µM; actives 0.17% (n = 360,000); further: plate controls were buffer without enzyme for full effect and enzyme alone for no effect
BoNT F protease – blocks Botulinum neurotoxin F light chain protease. Multiplex microsphere protease cleavage assay, flow cytometry. inhibition, % at 10 µM. actives 0.22% (n = 360,000). AID 588497; in the data active means inhibition above about 35%, passing the limit was not always enough; inconclusive means no clear call, values can overlap the other calls; further: plate controls were buffer without enzyme for full effect and enzyme alone for no effect
Anthrax LF prot – blocks Bacillus anthracis lethal factor protease. P15917. multiplex microsphere protease cleavage assay, LF. inhibition, % at 10 µM. actives 0.12% (n = 360,000); further: plate controls were buffer without enzyme for full effect and enzyme alone for no effect
Target sequence (P15917 whole entry, looked up): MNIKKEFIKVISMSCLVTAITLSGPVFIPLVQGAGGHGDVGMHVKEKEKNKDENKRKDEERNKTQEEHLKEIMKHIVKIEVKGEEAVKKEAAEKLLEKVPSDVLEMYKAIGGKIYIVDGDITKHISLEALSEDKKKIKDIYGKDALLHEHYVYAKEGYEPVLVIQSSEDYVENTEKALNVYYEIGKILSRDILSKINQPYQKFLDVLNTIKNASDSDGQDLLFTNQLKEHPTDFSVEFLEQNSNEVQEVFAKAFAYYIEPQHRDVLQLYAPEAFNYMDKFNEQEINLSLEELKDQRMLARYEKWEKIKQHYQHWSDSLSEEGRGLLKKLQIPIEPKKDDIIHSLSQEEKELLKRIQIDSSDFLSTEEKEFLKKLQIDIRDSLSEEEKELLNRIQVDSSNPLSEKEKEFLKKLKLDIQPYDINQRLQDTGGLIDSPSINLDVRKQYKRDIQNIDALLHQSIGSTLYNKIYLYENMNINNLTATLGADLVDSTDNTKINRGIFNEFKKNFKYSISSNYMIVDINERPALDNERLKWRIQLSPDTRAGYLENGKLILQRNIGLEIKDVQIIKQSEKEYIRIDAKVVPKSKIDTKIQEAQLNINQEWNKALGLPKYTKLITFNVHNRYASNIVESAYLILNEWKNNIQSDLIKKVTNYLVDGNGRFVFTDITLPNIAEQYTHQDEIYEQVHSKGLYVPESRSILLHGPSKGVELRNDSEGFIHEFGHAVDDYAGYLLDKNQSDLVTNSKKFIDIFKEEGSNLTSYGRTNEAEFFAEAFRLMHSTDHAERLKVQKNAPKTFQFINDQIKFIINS
MazEF act – increases E. coli MazEF RNase cleavage of RNA | FAM/BHQ RNA-DNA oligo cleavage fluorescence, 5 h | P0AE70 | actives 0.32% (n = 350,000) | AID 504720 | activation, % at 20 µM; in the data active means activation above about 50%
Bead autofluor – compound fluorescence in toxin protease inhibitor counterscreen; compound autofluorescence counterscreen, microsphere flow cytometry; active compounds read high; fluorescence intensity (concentration not given with the values); actives 3.1% (n = 360,000); AID 624483; in the data active means fluorescence intensity above about 16000; inconclusive means no clear call, values can overlap the other calls
Starred values were filed as active, the others as inactive; i = inactive; ? = inconclusive; / = not tested or not shown. Compounds with a hit are over-represented: about 3.7% of the library has one in this group of screens. Unless noted, no stated cut-off is given here; in the data, active means inhibition above about 30%; inconclusive means no clear call, values can overlap the other calls; inactive means below that.

SMILES | BoNT-A LC inh2 | BoNT F protease | Anthrax LF prot | MazEF act | Bead autofluor
COCCn1c(SCC(=O)OC(C)C)nnc1-c1ccccc1 | -3 | -3 | -7 | 0 | 24184*
O=C(NC1CCCCC1)N1CCCC1 | 1 | 1 | -2 | 0 | 21923*
COc1ccccc1NC(=O)C1CCCN(c2nc(C)cc(C)n2)C1 (centres undefined) | -1 | 0 | -2 | 2 | 9034
COc1cc(/C=N\NC(=O)C(C)(C)O)ccc1OC/C=C/c1ccccc1 | 0 | -4 | -2 | -2 | 5574
COC(=O)c1ccc(-n2c(C)cc(/C=N/n3cnnc3)c2C)cc1 | 1 | 0 | 0 | 5 | 3597
Oc1ccccc1C(=S)N1CCCCCC1 | 2 | 1 | -8 | 9 | 19817*
CS(=O)(=O)N(CC(=O)Nc1ccc2c(c1)OCCO2)Cc1ccccc1 | 2 | 0 | 0 | 6 | 21816*
Cc1ccc2[nH]c3c(c2c1)CC/C(=C/c1ccccc1)C3=O | 3 | 12 | -6 | 3 | 8375
O=C(C1CC1)N1CCC(C(O)(c2ccccc2)c2ccccc2)CC1 | ? | 4 | -2 | 4 | 21864*
CCc1nc2scc(-c3ccc(C)cc3)c2c(=O)n1N | -1 | 1 | -1 | -3 | 2177
COc1ccc(NC(=O)CSc2nnc(-c3ccccc3C)n2C)cc1 | ? | 1 | -1 | 1 | 19446*
COc1ccc(C(=O)Nc2ccc(-c3cn4ccsc4n3)cc2)cc1S(=O)(=O)N1CCOCC1 | ? | 4 | -10 | -6 | 20320*
Cc1c(C(=O)NCCc2ccccc2)oc2ccccc12 | -3 | -8 | -5 | 1 | 4842
CC1CCN(S(=O)(=O)c2ccc(S(=O)(=O)NCC3COCCO3)cc2)CC1 (centres undefined) | -2 | -1 | 1 | 6 | 23033*
Cc1cccn2c(/C=N/OCc3cccc(F)c3)c(-c3ccc(Cl)cc3)nc12 | -2 | -2 | -5 | 2 | 5032
COc1cccc(CNC(=O)CN(C)S(=O)(=O)c2cccc3cccnc23)c1 | 1 | -1 | -10 | 0 | 4497
CCn1c(CNC(=O)c2ccco2)nnc1SCC(=O)Nc1ccccc1Cl | 1 | 6 | 0 | 12 | 4983
CCc1ccccc1N1CCN(S(=O)(=O)c2cc(OC)ccc2OC)CC1 | ? | -2 | -6 | -2 | 23647*
CSc1nncn1/N=C/c1ccccc1F | ? | -6 | -1 | -3 | 23258*
CCN(CCCNC(=O)COc1cc(=O)n(C)c2ccccc12)c1cccc(C)c1 | 7 | 4 | -12 | 4 | 17522*
CCOC(=O)c1c(-n2c(C)cc(C=O)c2C)sc2c1CCCC2 | 0 | 0 | -4 | -7 | 22089*
N#C/C(=C/c1ccc(N2CCCCC2)o1)C(=O)Nc1ccc(Cl)cc1 | -1 | 36* | -1 | -323 | 17947*
CCn1cc(C(=O)c2ccccc2)c2ccccc21 | ? | 4 | -4 | -2 | 22254*
CSc1nc(C)cc(OCCNS(=O)(=O)c2ccc(C)cc2)n1 | -6 | -7 | -7 | -3 | 17261*
CCOC(=O)c1c(-c2ccc(OC)cc2)oc2c1C(OC(C)=O)CCC2 (centres undefined) | 0 | -3 | 3 | / | 5558
SMILES | BoNT-A LC inh2 | BoNT F protease | Anthrax LF prot | MazEF act | Bead autofluor
CC(=O)NC12CC3CC(C1)CC(C(=O)N1CCN(S(=O)(=O)c4cccc([N+](=O)[O-])c4)CC1)(C3)C2 | 1 | -8 | -9 | 2 | 3578
Cc1ccc(NC(=O)CC2S/C(=N/N=C/C=C/c3ccccc3)NC2=O)cc1Cl (centres undefined) | 1 | 11 | 2 | 55* | 2012
CC1=C(C(=O)Nc2ccccc2)C(c2ccco2)NC(=O)N1 (centres undefined) | 1 | 5 | -4 | 2 | 9478
CCC(C)Sc1cccc(-c2nc3cc(C)ccn3c2NCc2ccccc2)c1 (centres undefined) | -1 | -10 | -3 | -10 | 3587
CN1CCN(C(=O)CN(Cc2ccccc2)S(C)(=O)=O)CC1 | 0 | 0 | 1 | -1 | 22469*
CCn1c(=O)c2ccccc2n2c(SCC(=O)NCc3cccs3)nnc12 | -2 | -4 | -1 | -2 | 23072*
CCN1CCCC1CNC(=O)COc1cc(=O)n(C)c2ccccc12 (centres undefined) | 1 | 0 | 0 | 4 | 23013*
CC(C)OC(=O)c1c(NC(=O)CCC(=O)O)sc2c1CCCCC2 | 0 | -1 | -2 | 1 | 2443
CC(=NCc1cccnc1)c1c(O)n(C2CCCCC2)c(=O)[nH]c1=O | ? | -1 | -2 | -5 | 22369*
CCOC(=O)C1=C(N)OC2=C(C(=O)CCC2)C1c1cccnc1 (centres undefined) | 0 | -10 | -1 | -11 | 2242
c1ccc(C2=Nn3c(nnc3-c3cccnc3)SC2)cc1 | 4 | 7 | 1 | -4 | 22262*
CCOc1ccc(OCC)c(NC(=O)CSc2nc3ccccc3c(=O)n2C)c1 | 0 | 2 | 0 | 7 | 22042*
O=C(Nc1ccn(Cc2c(F)c(F)cc(F)c2F)n1)c1cccc(Cn2cc([N+](=O)[O-])cn2)c1 | -2 | -1 | -2 | 6 | 23743*
COCCCN1C(=O)C(CC(=O)NCCN2CCOCC2)CC(C(=O)N2CCCCCC2)=C1C (centres undefined) | -1 | -11 | -5 | / | 5857
C=CCn1c(SCC(N)=O)nnc1-c1cc(Br)ccc1O | ? | -1 | -4 | 0 | 21322*
CC(=O)N1CCN(Cc2nc3cc(NC(=O)Cn4nc(C)c5ccccc5c4=O)ccc3n2C)CC1 | 0 | -7 | -1 | -19 | 9828
O=C(O)CSCC(=O)Nc1ccccc1 | -2 | -2 | -1 | -14 | 16554*
CCN1C(=O)/C(=C2\C=Cc3ccccc3N2CC)OC1=S | -1 | -7 | -2 | 235* | 10575
CCC(CC)C(=O)Nc1nnc(SCC(=O)NC2CCCCC2)s1 | 2 | 2 | 0 | 12 | 5721
CC1CCN(C(=O)CSc2nc3ccccc3s2)CC1 | 1 | 0 | 1 | -7 | 23396*
CCCCCn1c(SCc2ccncc2)nc2cc(C(=O)NCc3ccco3)ccc2c1=O | ? | 2 | -9 | -16 | 19744*
Cc1ccc(CCC(=O)Nc2ccc(Cl)cc2Cl)o1 | 0 | -3 | -5 | -9 | 3523
Cn1cnnc1SCC(=O)NCCc1ccccc1 | -3 | -6 | -3 | -2 | 23752*
COC(=O)c1cccc(N(CC(=O)NC2CCCCC2)C(=O)CNC(=O)c2cccs2)c1 | -4 | -34 | -5 | 9 | 4015
CC(C)CNc1ncnc2c1ncn2[C@H]1CN(CCc2ccccc2)C[C@@H](CO)O1 | 0 | 5 | 6 | / | 3796
CCOC(=O)c1sc2cccc(F)c2c1N | ? | 0 | -7 | 16 | 22763*
CCOC(=O)C1CC(CN2C(=O)c3ccccc3C2=O)OC1=O (centres undefined) | 0 | -4 | -6 | -21 | 3811
COC(=O)[C@H](Cc1ccccc1)NC(=O)NCCC1=CCCCC1 | ? | -2 | 0 | 4 | 24338*
O=C(NC12CC3CC(CC(C3)C1)C2)c1cncc(Br)c1 | -1 | -5 | 8 | 7 | 3041
CCOC(=O)c1c(C)c(C(=O)NCCN2CCOCC2)c(C)n1CC | -5 | -7 | -4 | -2 | 17127*
